Measured values taken from PubChem BioAssay (EPA / NIEHS).
Values joined by “and” are separate entries in the source; they are usually repeats but may differ in a detail not shown here. Identical values can stand only once. Results filed as inconclusive are left out. A structure can be active in one record and inactive in another. Active and inactive are the calls of the source. Rule for the calls, unless noted: active = hit-call score of the fitted dose curve at least 0.9, where 1 is the maximum; inconclusive = response in the unintended direction; inactive = score below 0.9.

Legend:
[1] = molecular target: Agonist Androgen Response Element (ARE), AR (gene 367) (UniProt P10275); assay: OT_AR_ARELUC_AG_1440: Odyssey Thera (OT) 24-hour CHO-K1 Luciferase Assay for Agonist Androgen Response Element (ARE) (AID 2283379)
Sequence of Agonist Androgen Response Element (ARE), AR (gene 367) (P10275 whole entry, looked up): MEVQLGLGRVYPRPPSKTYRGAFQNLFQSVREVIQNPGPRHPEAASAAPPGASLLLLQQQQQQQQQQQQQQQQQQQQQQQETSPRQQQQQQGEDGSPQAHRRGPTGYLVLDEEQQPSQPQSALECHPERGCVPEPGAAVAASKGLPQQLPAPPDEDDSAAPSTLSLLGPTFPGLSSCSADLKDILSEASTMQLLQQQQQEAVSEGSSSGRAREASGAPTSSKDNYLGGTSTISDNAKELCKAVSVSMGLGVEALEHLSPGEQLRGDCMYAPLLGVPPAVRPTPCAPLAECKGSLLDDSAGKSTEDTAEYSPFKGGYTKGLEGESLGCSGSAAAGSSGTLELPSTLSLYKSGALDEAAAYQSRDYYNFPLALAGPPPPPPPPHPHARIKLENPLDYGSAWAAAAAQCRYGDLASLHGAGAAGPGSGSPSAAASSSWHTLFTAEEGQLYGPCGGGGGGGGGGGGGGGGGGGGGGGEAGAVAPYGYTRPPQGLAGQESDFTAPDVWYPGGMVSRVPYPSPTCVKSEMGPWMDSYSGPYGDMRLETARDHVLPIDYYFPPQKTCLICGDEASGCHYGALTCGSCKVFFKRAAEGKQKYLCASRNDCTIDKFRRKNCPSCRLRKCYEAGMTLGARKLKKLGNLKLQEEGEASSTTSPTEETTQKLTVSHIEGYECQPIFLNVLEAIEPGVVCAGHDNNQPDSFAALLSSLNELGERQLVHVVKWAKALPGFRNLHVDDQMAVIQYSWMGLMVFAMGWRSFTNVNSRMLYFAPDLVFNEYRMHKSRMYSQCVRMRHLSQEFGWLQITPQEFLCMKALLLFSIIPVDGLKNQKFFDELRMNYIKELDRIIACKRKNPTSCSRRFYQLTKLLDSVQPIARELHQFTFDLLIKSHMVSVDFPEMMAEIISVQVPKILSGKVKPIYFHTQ
How it was run: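 Gain-of-signal reporter endpoint: cells (CHO-K1, hamster) are treated 24 h, luciferin/ATP reagent added, and luminescence compared with DMSO baseline.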

[2] = molecular target: Estrogen receptor beta (Homo sapiens) (UniProt Q92731); assay: OT_ER_ERbERb_1440: Odyssey Thera (OT) 24-hour HEK293T Protein-Complementation Assay for Estrogen Receptor-beta/-beta Homodimer (AID 2283380);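 note: scored as signal increase over DMSO baseline for both agonists and antagonists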
Sequence of Estrogen receptor beta (Homo sapiens) (Q92731 whole entry, looked up, the tested form may be a part): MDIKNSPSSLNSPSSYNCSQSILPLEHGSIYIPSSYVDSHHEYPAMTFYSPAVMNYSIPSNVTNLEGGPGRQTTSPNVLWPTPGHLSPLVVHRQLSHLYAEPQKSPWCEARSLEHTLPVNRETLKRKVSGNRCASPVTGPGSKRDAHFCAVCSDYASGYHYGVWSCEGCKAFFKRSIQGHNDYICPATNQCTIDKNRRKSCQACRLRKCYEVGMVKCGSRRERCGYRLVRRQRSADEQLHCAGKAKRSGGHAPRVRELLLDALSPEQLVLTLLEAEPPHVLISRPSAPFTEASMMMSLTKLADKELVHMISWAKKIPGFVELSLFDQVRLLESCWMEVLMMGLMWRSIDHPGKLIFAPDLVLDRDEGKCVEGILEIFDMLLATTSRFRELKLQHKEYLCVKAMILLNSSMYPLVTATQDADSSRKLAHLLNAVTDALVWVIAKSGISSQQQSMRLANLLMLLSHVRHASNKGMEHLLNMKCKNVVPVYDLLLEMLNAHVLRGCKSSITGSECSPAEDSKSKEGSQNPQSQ
How it was run: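 HEK293T cells stably expressing ER beta LBD (aa 310-547) homodimer fragment-complementation reporter, dosed 24 h. Cells formaldehyde-fixed, Draq5-stained; gain in nuclear (agonist) or nuclear plus cytoplasmic (antagonist) fluorescence versus DMSO read by laser scanning cytometry.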

[3] = molecular target: Retinoic acid receptor RXR-alpha (Homo sapiens) (UniProt P19793); assay: OT_NURR1_NURR1RXRa_0480: Odyssey Thera (OT) 8-hour HEK293T Protein Complementation Assay for Nurr1/retinoid X receptor (RXR) (AID 2283385)
Sequence of Retinoic acid receptor RXR-alpha (Homo sapiens) (P19793 whole entry, looked up, the tested form may be a part): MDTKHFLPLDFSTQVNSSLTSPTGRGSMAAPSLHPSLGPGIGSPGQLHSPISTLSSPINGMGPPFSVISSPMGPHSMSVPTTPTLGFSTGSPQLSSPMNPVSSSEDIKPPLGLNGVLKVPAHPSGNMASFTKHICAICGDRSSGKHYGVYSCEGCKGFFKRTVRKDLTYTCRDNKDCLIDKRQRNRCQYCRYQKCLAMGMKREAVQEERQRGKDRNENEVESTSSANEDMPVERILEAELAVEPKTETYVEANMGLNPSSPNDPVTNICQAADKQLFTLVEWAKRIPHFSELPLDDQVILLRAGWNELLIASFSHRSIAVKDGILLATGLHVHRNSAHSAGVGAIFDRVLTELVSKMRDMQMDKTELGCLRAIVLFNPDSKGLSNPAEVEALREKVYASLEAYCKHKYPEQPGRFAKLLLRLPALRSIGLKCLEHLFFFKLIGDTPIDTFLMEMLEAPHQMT
How it was run: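 Interaction of Nurr1 with RXRα read as reconstituted reporter fluorescence in a HEK293T fragment-complementation system, 8 h post-treatment; increase over DMSO baseline analysed.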

[4] = molecular target: Retinoic acid receptor RXR-alpha (Homo sapiens) (UniProt P19793); assay: OT_NURR1_NURR1RXRa_1440: Odyssey Thera (OT) 24-hour HEK293T Protein Complementation Assay for Nurr1/retinoid X receptor (RXR) (AID 2283386)
How it was run: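 Gain in fluorescence, fitted relative to DMSO, reflects Nurr1–RXRα association in HEK293T cells after 24 h dosing. Bait and prey are each linked to a reporter-protein fragment that reassembles on interaction.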

[5] = molecular target: Peroxisome proliferator-activated receptor gamma (Homo sapiens) (UniProt P37231); assay: OT_PPARg_PPARgSRC1_0480: Odyssey Thera (OT) 8-hour Protein-Complementation Assay for Peroxisome Proliferator-activated Receptor Gamma / SRC-1 Co-activator (AID 2283387)
Sequence of Peroxisome proliferator-activated receptor gamma (Homo sapiens) (P37231 whole entry, looked up, the tested form may be a part): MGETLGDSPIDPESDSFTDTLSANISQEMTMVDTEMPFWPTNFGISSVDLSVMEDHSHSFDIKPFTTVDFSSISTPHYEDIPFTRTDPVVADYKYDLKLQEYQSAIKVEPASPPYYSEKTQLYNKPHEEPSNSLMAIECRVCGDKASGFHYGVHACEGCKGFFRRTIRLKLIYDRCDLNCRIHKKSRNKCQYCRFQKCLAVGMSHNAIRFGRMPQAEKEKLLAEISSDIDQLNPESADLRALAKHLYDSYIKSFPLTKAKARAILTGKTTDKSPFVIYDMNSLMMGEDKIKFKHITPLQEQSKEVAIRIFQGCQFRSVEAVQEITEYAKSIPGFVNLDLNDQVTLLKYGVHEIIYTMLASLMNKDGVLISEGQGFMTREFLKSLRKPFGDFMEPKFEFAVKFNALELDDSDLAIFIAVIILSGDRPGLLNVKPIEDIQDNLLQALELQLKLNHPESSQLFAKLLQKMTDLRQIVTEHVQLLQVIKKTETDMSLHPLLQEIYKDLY
How it was run: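 Protein-fragment complementation of split Venus YFP reports PPARg/SRC-1 interaction in HEK293T (transfected 48 h before treatment), exposed 8 h. Readout: N/C fluorescence ratio at 488 nm from imaging, Draq5 for segmentation, positive fit relative to DMSO.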

[6] = molecular target: Peroxisome proliferator-activated receptor gamma (Homo sapiens) (UniProt P37231); assay: OT_PPARg_PPARgSRC1_1440: Odyssey Thera (OT) 24-hour Protein-Complementation Assay for Peroxisome Proliferator-activated Receptor Gamma/ SRC-1 Co-activator (AID 2283388)
How it was run: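 HEK293T transiently transfected with PPARg/SRC-1 split-Venus YFP fusions 48 h before dosing, then treated 24 h at 37C. Fixed cells imaged; nuclear/cytoplasmic 488 nm fluorescence ratio, gain of signal versus DMSO.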

[7] = CEETOX_H295R_OHPREG: CeeTox H295R High-throughput Steroidogenesis Assay for OH-Pregnenolone (OHPREG) (AID 2283434; active = hit-call score of the fitted dose curve at least 0.9, where 1 is the maximum; inactive = score below 0.9); conditions: actives raise or lower the signal
How it was run: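 H295R, 10 uM forskolin pre-stim 48 h; test chemical 48 h, 0.1% DMSO final. MTBE extraction, reverse-phase C18 HPLC-ESI+ MS/MS of medium. Gain/loss vs DMSO; viability by MTT in same wells.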

[8] = CEETOX_H295R_OHPROG: CeeTox H295R High-throughput Steroidogenesis Assay for OH-Progesterone (OHPROG) (AID 2283435; active = hit-call score of the fitted dose curve at least 0.9, where 1 is the maximum; inactive = score below 0.9;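 for AC50: 17alpha-hydroxyprogesterone secreted into medium measured by HPLC-MS/MS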); conditions: actives raise or lower the signal
How it was run: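 Medium steroid levels read by LC-MS/MS after 48 h chemical treatment (0.1% DMSO) of human adrenal H295R cells that had been forskolin-primed (10 uM, 48 h). Gain or loss fitted against DMSO; MTT cytotoxicity checked per well.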

[9] = CEETOX_H295R_ANDR: CeeTox H295R High-throughput Steroidogenesis Assay for Androstenedione (ANDR) (AID 2283436; active = hit-call score of the fitted dose curve at least 0.9, where 1 is the maximum; inactive = score below 0.9); conditions: actives raise or lower the signal
How it was run: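 48 h chemical exposure, H295R cells, DMEM/F12 + ITS+ and Nu-Serum. Medium androstenedione: MTBE extraction, C18 reverse-phase HPLC, ESI+ MS/MS. Fit bidirectional vs DMSO; MTT viability in same wells.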

[10] = CEETOX_H295R_PROG: CeeTox H295R High-throughput Steroidogenesis Assay for Progesterone (PROG) (AID 2283442; active = hit-call score of the fitted dose curve at least 0.9, where 1 is the maximum; inactive = score below 0.9;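 for AC50: human H295R adrenal cells primed with 10 µM forskolin before dosing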); conditions: actives raise or lower the signal
How it was run: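 H295R adrenal cells prestimulated 48 h with 10 uM forskolin, then exposed 48 h to test chemical in 0.1% DMSO. Progesterone in medium quantified by HPLC-MS/MS after MTBE extraction; viability checked by MTT in same wells.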

[11] = read-out: Tumor necrosis factor receptor superfamily member 6 (Homo sapiens) (UniProt P25445); assay: LTEA_HepaRG_FAS: Life Technologies and Expression Analysis (LTEA) Assay for Fas cell surface death receptor (FAS) using HepaRG (AID 2283447; active = hit-call score of the fitted dose curve at least 0.9, where 1 is the maximum; inactive = score below 0.9); conditions: mRNA level, 48 h; actives raise or lower the signal
How it was run: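 Differentiated HepaRG cells in serum-free induction medium were exposed 48 h to 8 half-log concentrations up to 100 uM in 0.5% DMSO, in duplicate. FAS mRNA was measured by qRT-PCR normalised to ACTB, GAPDH and POLR2A; bidirectional fit versus DMSO.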

[12] = molecular target: Estrogen receptor (Homo sapiens) (UniProt P03372); assay: OT_ERa_GFPERaERE_0480: Odyssey Thera (OT) 8-hour HeLa Transcription Induction Assay for Estrogen Receptor (AID 2283381; active = hit-call score of the fitted dose curve at least 0.9, where 1 is the maximum; inactive = score below 0.9)
Sequence of Estrogen receptor (Homo sapiens) (P03372 whole entry, looked up): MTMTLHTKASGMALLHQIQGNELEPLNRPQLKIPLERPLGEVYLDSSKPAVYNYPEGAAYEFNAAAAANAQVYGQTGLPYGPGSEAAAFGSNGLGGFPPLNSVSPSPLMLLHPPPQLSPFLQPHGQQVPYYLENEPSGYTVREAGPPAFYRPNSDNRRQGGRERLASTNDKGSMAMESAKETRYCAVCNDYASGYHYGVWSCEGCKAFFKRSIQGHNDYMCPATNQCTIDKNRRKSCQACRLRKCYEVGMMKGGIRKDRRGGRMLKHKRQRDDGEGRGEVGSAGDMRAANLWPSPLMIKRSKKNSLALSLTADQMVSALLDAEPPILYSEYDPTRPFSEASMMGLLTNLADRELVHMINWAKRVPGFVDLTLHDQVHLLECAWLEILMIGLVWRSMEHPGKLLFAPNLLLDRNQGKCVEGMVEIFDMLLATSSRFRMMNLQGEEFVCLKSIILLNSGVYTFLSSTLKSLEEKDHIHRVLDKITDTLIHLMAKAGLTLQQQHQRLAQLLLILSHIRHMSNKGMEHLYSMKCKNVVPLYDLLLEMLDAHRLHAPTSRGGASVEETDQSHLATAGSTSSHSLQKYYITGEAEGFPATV
How it was run: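 Fluorescence microscopy with high-content image analysis measures ERE-driven GFP induction in HeLa cells at 8 h post-dose. Increases fitted against DMSO baseline.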

[13] = molecular target: Estrogen receptor (Homo sapiens) (UniProt P03372); assay: OT_ERa_GFPERaERE_0120: Odyssey Thera (OT) 2-hour HeLa Transcription Induction Assay for Estrogen Receptor (AID 2283382)
How it was run: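 Fluorescence-microscopy images of the GFP-ERα/ERE reporter, scored by high-content image algorithms, give the readout. HeLa exposure lasted 2 h, and only signal increase over DMSO was fitted.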

[14] = molecular target: Bile acid receptor (Homo sapiens) (UniProt Q96RI1); assay: OT_FXR_FXRSRC1_1440: Odyssey Thera (OT) 24-hour HEK293T Protein-Complementation Assay for Farnesoid X receptor/SRC-1 Co-activator (AID 2283384)
Sequence of Bile acid receptor (Homo sapiens) (Q96RI1 whole entry, looked up, the tested form may be a part): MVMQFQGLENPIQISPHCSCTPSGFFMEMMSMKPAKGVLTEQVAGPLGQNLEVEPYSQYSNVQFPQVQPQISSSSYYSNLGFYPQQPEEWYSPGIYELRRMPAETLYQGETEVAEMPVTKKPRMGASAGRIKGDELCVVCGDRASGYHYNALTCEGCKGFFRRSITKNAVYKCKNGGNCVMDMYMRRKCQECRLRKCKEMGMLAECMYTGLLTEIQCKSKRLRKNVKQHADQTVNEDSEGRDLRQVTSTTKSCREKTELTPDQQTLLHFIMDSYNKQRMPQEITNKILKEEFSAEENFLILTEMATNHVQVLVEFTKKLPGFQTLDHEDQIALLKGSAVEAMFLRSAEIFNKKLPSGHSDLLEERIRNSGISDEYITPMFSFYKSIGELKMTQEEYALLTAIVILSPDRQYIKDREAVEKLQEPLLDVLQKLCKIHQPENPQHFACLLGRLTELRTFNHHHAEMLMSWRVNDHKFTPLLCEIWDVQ
How it was run: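 Protein-fragment complementation: FXR and SRC-1 fused to reporter fragments that reassemble on interaction, read by fluorescence intensity. Human HEK293T cells measured 24 h post-dose; positive-direction fit versus DMSO.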

[15] = CEETOX_H295R_11DCORT: CeeTox H295R High-throughput Steroidogenesis Assay for 11-Deoxycortisol (11DCORT) (AID 2283432; active = hit-call score of the fitted dose curve at least 0.9, where 1 is the maximum; inactive = score below 0.9;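 for AC50: 11-deoxycortisol secreted into the medium measured by LC-MS/MS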); conditions: actives raise or lower the signal
How it was run: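 Human adrenal H295R cells were prestimulated with 10 uM forskolin for 48 h, then exposed to test chemical (0.1% DMSO final) for 48 h. Medium 11-deoxycortisol was quantified by MTBE extraction and HPLC-MS/MS; bidirectional fitting relative to DMSO.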

[16] = CEETOX_H295R_CORTISOL: CeeTox H295R High-throughput Steroidogenesis Assay for Cortisol (AID 2283438; active = hit-call score of the fitted dose curve at least 0.9, where 1 is the maximum; inactive = score below 0.9); conditions: actives raise or lower the signal
How it was run: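 Cortisol measured by HPLC-MS/MS after MTBE extraction of medium from H295R cells exposed 48 h to chemical (0.1% DMSO), following 48 h prestimulation with 10 uM forskolin. Viability assessed by MTT in the same wells.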

[17] = CEETOX_H295R_DOC: CeeTox H295R High-throughput Steroidogenesis Assay for DOC (AID 2283439; active = hit-call score of the fitted dose curve at least 0.9, where 1 is the maximum; inactive = score below 0.9); conditions: actives raise or lower the signal
How it was run: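 11-Deoxycorticosterone quantified in medium by MTBE extraction and HPLC-MS/MS after 48 h chemical exposure (0.1% DMSO) of forskolin-primed (10 uM, 48 h) H295R cells. Same-well MTT viability; data fitted bidirectionally against DMSO.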

[18] = CEETOX_H295R_ESTRADIOL: CeeTox H295R High-throughput Steroidogenesis Assay for Estradiol (AID 2283440; active = hit-call score of the fitted dose curve at least 0.9, where 1 is the maximum; inactive = score below 0.9;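 note: estradiol secreted into medium quantified by LC-MS/MS after dansyl derivatisation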); conditions: actives raise or lower the signal
How it was run: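 H295R cells pre-stimulated 48 h with 10 uM forskolin, then exposed 48 h to chemical in 0.1% DMSO. Medium estradiol quantified by MTBE extraction, dansyl derivatisation and HPLC-MS/MS; bidirectional fit versus DMSO; MTT viability required >/=70%.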

[19] = CEETOX_H295R_ESTRONE: CeeTox H295R High-throughput Steroidogenesis Assay for Estrone (AID 2283441; active = hit-call score of the fitted dose curve at least 0.9, where 1 is the maximum; inactive = score below 0.9); conditions: actives raise or lower the signal
How it was run: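 Estrone secreted into medium quantified by LC-MS/MS after dansyl chloride derivatization, following 48 h chemical exposure (0.1% DMSO final) of forskolin-prestimulated (10 uM, 48 h) H295R cells; gain or loss fitted against DMSO; MTT viability in same wells.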

[20] = molecular target: mouse Estrogen Receptor alpha (Era), Esr1 (gene 13982) (UniProt P19785); assay: NVS_NR_mERa: NovaScreen (NVS) Nuclear Receptor Binding Assay for mouse Estrogen Receptor alpha (Era) (AID 2283378);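 note: hit means loss of bound radioligand signal relative to DMSO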
Sequence of mouse Estrogen Receptor alpha (Era), Esr1 (gene 13982) (P19785 whole entry, looked up): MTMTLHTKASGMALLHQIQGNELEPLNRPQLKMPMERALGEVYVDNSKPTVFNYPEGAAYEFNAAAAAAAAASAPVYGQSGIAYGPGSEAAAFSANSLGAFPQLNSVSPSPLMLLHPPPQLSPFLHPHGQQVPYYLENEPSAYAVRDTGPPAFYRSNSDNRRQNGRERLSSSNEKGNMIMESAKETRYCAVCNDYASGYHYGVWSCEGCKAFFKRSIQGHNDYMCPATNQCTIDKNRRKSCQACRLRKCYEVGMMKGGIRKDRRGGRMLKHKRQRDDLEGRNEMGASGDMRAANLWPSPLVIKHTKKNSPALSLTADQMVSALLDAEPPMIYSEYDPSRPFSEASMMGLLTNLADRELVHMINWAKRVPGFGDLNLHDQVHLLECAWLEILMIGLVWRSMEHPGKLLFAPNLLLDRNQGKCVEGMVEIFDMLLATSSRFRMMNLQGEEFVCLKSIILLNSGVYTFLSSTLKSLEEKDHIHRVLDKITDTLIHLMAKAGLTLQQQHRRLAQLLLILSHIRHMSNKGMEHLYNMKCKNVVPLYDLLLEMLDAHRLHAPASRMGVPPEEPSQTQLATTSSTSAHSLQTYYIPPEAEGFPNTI
How it was run: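 Cell-free radioligand competitive displacement binding, read by filter-based scintillation counting 18 h after dosing. Primary screen run in duplicate at 25 uM, actives retested in concentration series; loss of signal versus DMSO.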

Measured: AC50

O=C1OC(c2ccc(O)cc2)(c2ccc(O)cc2)c2ccccc21
inactive: [1] | [3] | [4] | [5] | [6] | [7] | [9] | [11]
active: [2] 11.9 µM | [8] 1.77 µM | [10] 2.39 µM

C#CC(O)C(CC)CCCC (centres undefined)
active: [3] 28.8 µM | [4] 76.3 µM
inactive: [1] | [2] | [5] | [6] | [11]

COc1ccc(C(=O)Nc2nc3ccccc3c(NCc3ccccc3)c2C#N)cc1
inactive: [2] | [12] | [13] | [4] | [5] | [6] | [15] | [16] | [18] | [19] | [11]
active: [14] 14.4 µM | [3] 9.26 µM | [7] 9.81 µM | [8] 0.349 µM | [17] 3.01 µM | [10] 1.49 µM

C=CCCCCCCCCCCCC
inactive: [1] | [2] | [14] | [3] | [4] | [5] | [6] | [11]

CC1=C(C)S(=O)(=O)CCS1(=O)=O
inactive: [1] | [2] | [12] | [13] | [3] | [5] | [6] | [15] | [7] | [8] | [9] | [16] | [17] | [18] | [19]
active: [10] 1.03 µM | [11] 76.8 µM

CCCCCCC(CCCCCCCCCCC(=O)OCC(COC(C)=O)OC(C)=O)OC(C)=O (centres undefined)
inactive: [2] | [12] | [13] | [14] | [3] | [4] | [5] | [6] | [11]

O=C(NS(=O)(=O)/C=C/c1cccs1)c1ccc(F)cc1Br
active: [14] 1.72 µM | [3] 29.6 µM | [4] 17.3 µM | [6] 51.2 µM
inactive: [1] | [2] | [12] | [13] | [5] | [11]

NC(=Nc1ccccc1)Nc1ccccc1
inactive: [2] | [12] | [13] | [14] | [5] | [6] | [11]
active: [3] 5.14 µM and 12.2 µM | [4] 11.6 µM

CCc1nc(N)nc(N)c1-c1ccc(Cl)cc1
inactive: [2] | [12] | [13] | [14] | [3] | [4] | [5] | [6] | [11]

CCC(C)N(C)C(=O)c1cc2ccccc2c(-c2ccccc2Cl)n1 (centres undefined)
inactive: [1] | [2] | [12] | [13] | [3] | [4] | [5] | [6] | [7] | [9] | [18] | [19] | [11]
active: [8] 3.85 µM | [10] 3.89 µM

CN(C)C(=O)NC1(c2ccccc2)CCN(CCC[C@]2(c3ccc(Cl)c(Cl)c3)CCCN(C(=O)c3ccccc3)C2)CC1
active: [3] 19.3 µM
inactive: [20] | [2] | [12] | [13] | [14] | [3] | [4] | [5] | [6] | [15] | [7] | [8] | [16] | [17] | [18] | [19] | [10] | [11]

O=C(Oc1ccccc1)c1cccc(C(=O)Oc2ccccc2)c1
active: [3] 75.2 µM and 79.8 µM | [4] 69.2 µM | [15] 36.4 µM
inactive: [1] | [2] | [14] | [4] | [5] | [6] | [7] | [8] | [9] | [16] | [17] | [10] | [11]

OCC(CO)n1cnc(-c2ccc(F)cc2)c1-c1ccnc(Oc2ccccc2)n1
inactive: [20] | [2] | [12] | [13] | [3] | [4] | [5] | [6] | [11]

CCCCC(CC)COC(=O)CCCCCCCC(=O)OCC(CC)CCCC (centres undefined)
inactive: [20] | [3] | [4] | [11]

CCCCCCCCCC[N+](C)(C)[O-]
active: [15] 28.5 µM | [8] 31.7 µM | [9] 17 µM | [10] 3.86 µM
inactive: [1] | [2] | [12] | [13] | [5] | [6] | [7] | [16] | [17] | [18] | [19] | [11]

CCN(CC)CCOc1ccc(C(=C(Cl)c2ccccc2)c2ccccc2)cc1
inactive: [1] | [5] | [6] | [16] | [11]
active: [2] 60.4 nM and 53.3 nM and 30.6 nM | [3] 9.55 µM | [15] 0.104 µM | [7] 0.0411 µM | [8] 0.147 µM | [9] 0.222 µM | [17] 0.0456 µM | [10] 0.0347 µM
